5 compounds from PubChem BioAssay (EPA / NIEHS) can be followed below.

Results filed as inconclusive are left out. Activity calls are given as the source filed them. Rule for the calls, unless noted: active = hit-call score of the fitted dose curve at least 0.9, where 1 is the maximum; inactive = score below 0.9.

The nature of assay [1]: BSK_LPS_SRB: Viability Assessment in the BioMAP Diversity Plus: LPS Assay (AID 2283079).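 Note: total protein by sulforhodamine B absorbance as a cytotoxicity measure; measured one day after compound addition.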 To be noted: primary human HUVEC with PBMC. Put shortly:
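HUVEC + PBMC co-culture, LPS-stimulated; compound 24 h. 10% TCA fix, 0.1% SRB stain, A560. Bidirectional fit vs DMSO.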

Read-out in assay [2]: Interleukin-1 alpha (IL1a), IL1A (gene 3552)
The assay is described as follows: BSK_LPS_IL1a: BioMAP Diversity Plus: LPS Assay for Interleukin-1 alpha (IL1a) Biomarker Activity (AID 2283080). The following applies: primary human HUVEC with PBMC; actives raise or lower the signal. Put shortly: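 HUVEC/PBMC co-culture, LPS system; 24 h after dosing; IL-1a by ELISA; gain or loss of signal fitted bidirectionally vs DMSO baseline.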

Read-out in assay [3]: Monocyte Chemoattractant Protein-1 (MCP1), CCL2 (gene 6347)
The assay is described as follows: BSK_LPS_MCP1: BioMAP Diversity Plus: LPS Assay for Monocyte Chemoattractant Protein-1 (MCP1) Biomarker Activity (AID 2283081).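 For AC50: secreted MCP-1 protein quantified by ELISA in culture supernatant.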 The following applies: primary human HUVEC with PBMC; actives raise or lower the signal. Put shortly: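 ELISA read-out of MCP-1 after 24 h chemical dosing of a human umbilical vein endothelial cell/peripheral blood mononuclear cell co-culture stimulated with LPS. Gain or loss of signal fitted relative to DMSO controls.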

Assay [4] can be described thus: BSK_LPS_PGE2: BioMAP Diversity Plus: LPS Assay for Prostaglandin E2 (PGE2) Biomarker Activity (AID 2283082).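 For AC50: secreted prostaglandin E2 measured by ELISA in LPS-stimulated co-culture.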 To be noted: primary human HUVEC with PBMC; actives raise or lower the signal. Put shortly:
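ELISA read-out of PGE2 from human umbilical vein endothelial cells co-cultured with peripheral blood mononuclear cells under LPS, 24 h post-dose. Gain or loss of signal scored relative to DMSO baseline.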

Read-out in assay [5]: Macrophage colony-stimulating factor (MCSF), CSF1 (gene 1435)
The assay is described as follows: BSK_LPS_MCSF: BioMAP Diversity Plus: LPS Assay for Macrophage colony-stimulating factor (MCSF) Biomarker Activity (AID 2283083). The following applies: primary human HUVEC with PBMC; actives raise or lower the signal. Put shortly: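 HUVEC + PBMC co-culture (human primary), 24 h post-dose; M-CSF by ELISA; gain/loss of signal fitted bidirectionally vs DMSO baseline.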

Read-out in assay [6]: Tissue Factor, F3 (gene 2152)
The assay is described as follows: BSK_LPS_TissueFactor: BioMAP Diversity Plus: LPS Assay for Tissue Factor Biomarker Activity (AID 2283084). To be noted: primary human HUVEC with PBMC; actives raise or lower the signal. Put shortly: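 HUVEC/PBMC co-culture, LPS-activated; CD142 ELISA read 24 h post-dose; bidirectional curve fit vs DMSO negative control.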

Read-out in assay [7]: Tumor necrosis factor (Homo sapiens) (UniProt P01375)
The assay is described as follows: BSK_LPS_TNFa: BioMAP Diversity Plus: LPS Assay for Tumour Necrosis Factor alpha (TNFa) Biomarker Activity (AID 2283085).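 For AC50: TNFa protein level quantified by ELISA in the co-culture.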 To be noted: primary human HUVEC with PBMC; actives raise or lower the signal. A digest of the protocol:
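HUVEC/PBMC co-culture, LPS-stimulated; 24 h post-dose; TNFa by ELISA; gain or loss of signal fitted bidirectionally vs DMSO baseline.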

Read-out in assay [8]: Vascular cell adhesion molecule 1 (VCAM1), VCAM1 (gene 7412)
The assay is described as follows: BSK_LPS_VCAM1: BioMAP Diversity Plus: LPS Assay for Vascular cell adhesion molecule 1 (VCAM1) Biomarker Activity (AID 2283086). To be noted: primary human HUVEC with PBMC; actives raise or lower the signal. A digest of the protocol:
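ELISA read-out of VCAM-1 at 24 h post-dosing in an LPS-driven HUVEC/PBMC primary human co-culture; gain or loss of signal fitted bidirectionally against DMSO baseline. Cytotoxicity tracked in parallel cultures by SRB total-protein staining.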

Read-out in assay [9]: CD38, CD38 (gene 952)
The assay is described as follows: BSK_SAg_CD38: BioMAP Diversity Plus: SAg Assay for CD38 Biomarker Activity (AID 2283087). The following applies: primary human HUVEC with PBMC; actives raise or lower the signal. A digest of the protocol: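 Measures CD38 on a human endothelial/PBMC co-culture driven by SEB and TSST-1, 24 h after compound exposure, using ELISA with fluorescence detection; DMSO defines baseline for bidirectional curve fitting.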

Read-out in assay [10]: CD40, CD40 (gene 958)
In words: BSK_SAg_CD40: BioMAP Diversity Plus: SAg Assay for CD40 Biomarker Activity (AID 2283088). The following applies: primary human HUVEC with PBMC; actives raise or lower the signal. Put shortly: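 HUVEC/PBMC co-culture, 24 h post-dose; CD40 by ELISA, fluorescence intensity; bidirectional fit vs DMSO negative control.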

Read-out in assay [11]: Monocyte Chemoattractant Protein-1 (MCP1), CCL2 (gene 6347)
The assay is described as follows: BSK_SAg_MCP1: BioMAP Diversity Plus: SAg Assay for Monocyte Chemoattractant Protein-1 (MCP1) Biomarker Activity (AID 2283090). To be noted: primary human HUVEC with PBMC; actives raise or lower the signal. Put shortly: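 Values derive from bidirectional fitting of ELISA-measured MCP1 against DMSO controls. Readings were taken 24 h after dosing human vascular endothelial cells co-cultured with peripheral blood mononuclear cells under superantigen stimulation.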

Read-out in assay [12]: E-selectin (Homo sapiens) (UniProt P16581)
The assay is described as follows: BSK_SAg_Eselectin: BioMAP Diversity Plus: SAg Assay for Eselectin Biomarker Activity (AID 2283091). The following applies: primary human HUVEC with PBMC; actives raise or lower the signal. Put shortly:
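E-selectin ELISA readout at 24 h post-dosing in human umbilical vein endothelial cell/PBMC co-culture; gain or loss of signal fitted relative to DMSO baseline.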

Read-out in assay [13]: Monokine induced gamma interferon (MIG), CXCL9 (gene 4283)
In words: BSK_SAg_MIG: BioMAP Diversity Plus: SAg Assay for Monokine induced gamma interferon (MIG) Biomarker Activity (AID 2283092). The following applies: primary human HUVEC with PBMC; actives raise or lower the signal. Put shortly: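 HUVEC plus human PBMC co-culture, chemicals dosed and MIG (CXCL9) quantified by ELISA at 24 h. Bidirectional curve fitting against DMSO as negative control and baseline, so both gain and loss of signal count as activity.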

Assay [14] in a line: BSK_SAg_PBMCCytotoxicity: PBMC Cytotoxicity Assessment in the BioMAP Diversity Plus: SAg Assay (AID 2283093).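 For AC50: PBMC superantigen activated with SEB plus TSST-1 one hour after compound addition.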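 Note: fitted both ways against DMSO so a hit may be loss or gain of signal.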 The following applies: primary human HUVEC with PBMC. A digest of the protocol: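 PBMC viability by Alamar Blue reduction, fluorescence read at 546/580 nm after 6 h dye exposure. Cells were dosed 1 h before SEB plus TSST-1 activation (20 ng/mL final each), then held 90 h; endothelial/PBMC human co-culture.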

Read-out in assay [15]: Interleukin-8 (IL8), CXCL8 (gene 3576)
In words: BSK_SAg_IL8: BioMAP Diversity Plus: SAg Assay for Interleukin-8 (IL8) Biomarker Activity (AID 2283094). To be noted: primary human HUVEC with PBMC; actives raise or lower the signal. Put shortly: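 HUVEC/PBMC co-culture, 24 h post-dose; IL-8 by ELISA. Gain or loss of signal fitted bidirectionally vs DMSO baseline.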

Assay [16] can be described thus: BSK_SAg_Proliferation: Cell Proliferation Assessment in the BioMAP Diversity Plus: SAg Assay (AID 2283095).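 Note: relative cell number as total protein by SRB absorbance in sub-confluent culture.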 To be noted: primary human HUVEC with PBMC. A digest of the protocol:
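HUVEC/PBMC co-culture, 96-well. TCA-fixed (10%), 0.1% SRB stain, A560 at 96 h. Protein content used as viability readout; bidirectional fitting vs DMSO control.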

Assay [17] in a line: BSK_SAg_SRB: Viability Assessment in the BioMAP Diversity Plus: SAg Assay (AID 2283096).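 Note: cells read one day after compound addition; hits may be either gain or loss of signal compared with DMSO.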 The following applies: primary human HUVEC with PBMC. A digest of the protocol: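 Compounds were added to a human vascular co-culture of umbilical vein endothelium and PBMC. After 24 h, parallel cultures were fixed with 10% TCA, stained with 0.1% sulforhodamine B and read at 560 nm. Gain or loss of signal was fitted relative to DMSO.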

The target of assay [18] is human CYP19A1, CYP19A1 (gene 1588) (UniProt P11511). The assay is described as follows: NVS_ADME_hCYP19A1: NovaScreen (NVS) CYP450-related Enzyme Activity (ADME) Assay for human CYP19A1 (AID 2283098; active = hit-call score of the fitted dose curve at least 0.9, where 1 is the maximum). A digest of the protocol:
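Fluorescence intensity read-out; activity taken as signal loss relative to acetonitrile vehicle. Extracted enzyme, specific substrate, no cells, 0.5 h exposure. Duplicate single-point screen at 10 uM, then concentration–response follow-up for actives.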

Sequence of Tumor necrosis factor (Homo sapiens) (P01375 whole entry, looked up): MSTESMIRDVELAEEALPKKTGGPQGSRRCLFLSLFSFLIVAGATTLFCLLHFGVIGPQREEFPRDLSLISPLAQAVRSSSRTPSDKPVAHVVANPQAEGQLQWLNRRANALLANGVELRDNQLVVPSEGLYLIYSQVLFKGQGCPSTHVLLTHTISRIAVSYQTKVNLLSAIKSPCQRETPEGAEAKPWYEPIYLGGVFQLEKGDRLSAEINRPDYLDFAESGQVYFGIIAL
Sequence of E-selectin (Homo sapiens) (P16581 whole entry, looked up): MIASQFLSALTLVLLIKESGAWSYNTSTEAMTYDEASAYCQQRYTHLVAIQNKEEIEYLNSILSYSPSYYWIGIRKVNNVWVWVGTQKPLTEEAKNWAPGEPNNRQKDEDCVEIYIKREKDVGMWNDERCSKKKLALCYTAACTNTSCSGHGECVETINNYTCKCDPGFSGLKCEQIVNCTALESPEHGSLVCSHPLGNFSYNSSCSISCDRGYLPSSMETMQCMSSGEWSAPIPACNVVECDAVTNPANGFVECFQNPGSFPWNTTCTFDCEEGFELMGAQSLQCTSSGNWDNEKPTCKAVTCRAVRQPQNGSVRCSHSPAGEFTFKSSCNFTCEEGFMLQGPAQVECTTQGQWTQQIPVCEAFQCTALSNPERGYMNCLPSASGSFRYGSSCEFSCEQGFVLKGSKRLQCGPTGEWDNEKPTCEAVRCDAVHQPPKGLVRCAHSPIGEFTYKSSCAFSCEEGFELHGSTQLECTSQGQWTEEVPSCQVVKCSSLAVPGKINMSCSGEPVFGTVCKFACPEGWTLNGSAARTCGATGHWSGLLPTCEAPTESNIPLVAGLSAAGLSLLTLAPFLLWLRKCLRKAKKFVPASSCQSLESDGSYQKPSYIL
Sequence of human CYP19A1, CYP19A1 (gene 1588) (P11511 whole entry, looked up): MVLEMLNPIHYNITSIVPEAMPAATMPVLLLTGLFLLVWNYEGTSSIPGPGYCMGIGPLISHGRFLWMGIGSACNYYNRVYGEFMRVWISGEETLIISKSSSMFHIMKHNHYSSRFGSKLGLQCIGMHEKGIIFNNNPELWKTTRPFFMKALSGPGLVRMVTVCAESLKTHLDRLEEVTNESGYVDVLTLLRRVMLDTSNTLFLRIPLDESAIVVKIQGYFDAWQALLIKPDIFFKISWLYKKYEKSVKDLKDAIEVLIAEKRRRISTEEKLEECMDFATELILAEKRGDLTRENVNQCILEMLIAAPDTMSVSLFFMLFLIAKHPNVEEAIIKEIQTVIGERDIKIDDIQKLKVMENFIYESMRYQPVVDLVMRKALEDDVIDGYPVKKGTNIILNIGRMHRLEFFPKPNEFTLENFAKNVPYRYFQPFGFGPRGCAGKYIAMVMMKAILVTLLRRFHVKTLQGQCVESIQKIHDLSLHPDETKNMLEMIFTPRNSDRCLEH

In the case of `COCCO`, the result in assay [1], in [2], in assay [3], in assay [4], in assay [5] and in assay [6] was inactive. In addition, the outcome in [7], in assay [8], in [9], in assay [10], in [11] and in assay [12] was inactive. The outcome in assay [13], in assay [14], in assay [15], in assay [16] and in assay [17] was inactive.

Regarding `CCCCC(CC)COC(=O)c1ccccc1C(=O)O` (stereo not given), the outcome in assay [1], in [2], in assay [3], in assay [4], in assay [5] and in assay [6] was inactive. Further, the result in assay [9], in [10], in [11], in assay [12], in [13] and in assay [14] was inactive. In addition, the outcome in assay [15], in assay [16] and in assay [17] was inactive. Further, the figures for the concentration at half-maximal activity (AC50) in [7] and in [8] were 21800 nM (active) and 22900 nM (active), respectively.

As for `CCCCOC(=O)[C@@H](C)Oc1ccc(Oc2ccc(C(F)(F)F)cn2)cc1`, the outcome in assay [1], in assay [2], in assay [3], in [4], in assay [5] and in assay [6] was inactive. Further, the outcome in assay [7], in [8], in assay [9], in [10], in assay [11] and in assay [12] was inactive. In addition, the outcome in assay [13], in [14], in assay [15], in [16] and in assay [17] was inactive.

Take `O=C(Nc1ccc([N+](=O)[O-])cc1Cl)c1cc(Cl)ccc1O`: the AC50 – broadly, the concentration at which the activity in the assay is half-maximal – in assay [1] is 445 nM (active); in [2], 109 nM (active); in assay [4], 178 nM (active); in assay [5], 148 nM (active); in [7], 583 nM (active); in assay [8], 175 nM (active). For the same compound, the AC50 in [9] was 148 nM (active); in [10] it was 170 nM (active); in assay [11] it was 148 nM (active); in assay [12] it was 148 nM (active); in assay [13], 289 nM (active); in assay [14], 1780 nM (active). The figures for the AC50 in [15], in assay [16] and in assay [17] were 493 nM (active), 148 nM (active) and 650 nM (active), respectively. Moreover, the result in [6] was inactive.

Take `CCCOC(=O)c1ccc(C(=O)OCCC)nc1`: the result in assay [1], in [2], in [4], in assay [5], in [6] and in [7] was inactive. The outcome in assay [8], in [11], in assay [12], in assay [13], in assay [14] and in [15] was inactive. In addition, the result in assay [16], in [17] and in [18] was inactive. For the same compound, the AC50 in assay [3] is 1840 nM (active); in assay [9] it was 624 nM (active); in assay [10], 3090 nM (active).
